ALOX12 inh = inhibitors of human 12S-lipoxygenase ALOX12. Potency, µM (highest dose often 108 µM), most hits filed as inhibitors. purified 12hLO, xylenol orange hydroperoxide absorbance. P18054. AID 1671190. 1.1% of 580,000 active
Target sequence (P18054 whole entry, looked up): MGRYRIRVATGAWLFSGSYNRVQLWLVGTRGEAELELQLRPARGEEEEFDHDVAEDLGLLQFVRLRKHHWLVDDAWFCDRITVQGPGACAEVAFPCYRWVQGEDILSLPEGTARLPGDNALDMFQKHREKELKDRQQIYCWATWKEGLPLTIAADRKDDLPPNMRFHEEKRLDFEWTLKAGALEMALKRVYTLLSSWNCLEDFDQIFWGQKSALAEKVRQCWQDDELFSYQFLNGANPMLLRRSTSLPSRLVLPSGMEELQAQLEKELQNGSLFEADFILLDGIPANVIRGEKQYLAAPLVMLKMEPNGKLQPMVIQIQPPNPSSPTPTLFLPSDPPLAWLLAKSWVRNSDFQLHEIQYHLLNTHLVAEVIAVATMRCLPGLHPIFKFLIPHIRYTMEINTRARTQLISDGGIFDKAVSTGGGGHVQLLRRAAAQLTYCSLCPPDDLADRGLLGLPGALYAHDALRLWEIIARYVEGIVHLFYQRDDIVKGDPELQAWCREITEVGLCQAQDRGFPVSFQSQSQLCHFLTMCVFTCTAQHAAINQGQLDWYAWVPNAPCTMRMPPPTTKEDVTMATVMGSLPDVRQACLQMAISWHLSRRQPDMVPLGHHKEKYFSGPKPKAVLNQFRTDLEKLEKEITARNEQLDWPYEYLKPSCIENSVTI
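Purified human 12hLO at 150 nM in 25 mM Hepes, 0.01% Triton X-100, pH 7.0, preincubated 15 min at room temperature with compound. Reaction started with 40 uM arachidonic acid, 30 min at room temperature. Hydroperoxide measured by Fe-xylenol orange, 573/405 nm absorbance ratio.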
DT40 TDP1 CPT = growth inhibition of DT40 Tdp1-/-;hTDP1 cells with camptothecin (screen for TDP1 inhibitors). chicken DT40 Tdp1-/-;hTDP1 cells + 20 nM CPT, ATP luminescence, 48 h. Potency, µM (top dose mostly 46.2 µM), actives largely listed as inhibitors. 12% of 420,000 active; note: nearly all actives have a fitted effect of over 55% in size
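Cell growth measured by CellTiter-Glo luminescence after a minimum 48 h, 37 C compound exposure with 20 nM CPT in Tdp1-knockout DT40 cells stably expressing hTDP1, seeded 400/well; qHTS titration format.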
RORgamma inh = ROR gamma (mouse) transcription inhibition; Potency, µM (series often up to 53.6 µM), actives largely listed as inhibitors; P51450; 5.4% of 310,000 active; Drosophila S2 Gal4-RORgamma UAS-luciferase reporter, 20 h; note: nearly all actives have a fitted effect of over 60% in size
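Luminescence from a UAS-regulated Photinus luciferase reporter in stably transfected Drosophila Schneider cells is measured; decreased signal marks ROR gamma inhibition. Fusion expression is induced by 700 uM copper sulfate for 20 hr.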
ELG1 DNA repair = ELG1-dependent DNA repair inhibition | HEK293T ELG1-luciferase reporter, luminescence, 16 h; DNA damage induced by 5-fluorouridine | Potency, µM (titrated, usually from 46.1 µM), hits mostly inhibitors | 2.3% of 330,000 active; note: nearly all actives have a fitted effect of over 55% in size
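In this reporter screen, reduction of luminescence relative to DMSO vehicle indicated activity. Compounds and 5-fluorouridine were added together to 2,000 cells per well, incubated for 16 hr at 37 °C, then developed with ONE-Glo.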
VP16 counter = Gal4-VP16 reporter inhibition counter-screen. Drosophila S2 Gal4-VP16 UAS-luciferase, luminescence, 20 h. Potency, µM (titrated, usually from 53.6 µM), usual class: inhibitors. 3.5% of 310,000 active. AID 2546;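 note: Gal4-VP16 expression switched on by copper sulfate through the metallothionein promoter; nearly all actives have a fitted effect of over 50% in size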
DT40 TDP1 no CPT = qHTS for Inhibitors of human tyrosyl-DNA phosphodiesterase 1 (TDP1): qHTS in cells in absence of CPT; DT40 Tdp1-/- hTDP1 cells, no CPT, ATP luminescence, 48 h; Potency, µM (series often up to 46.2 µM), hits mostly inhibitors; AID 686978, 2013; 15% of 420,000 active; note: nearly all actives have a fitted effect of over 55% in size
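No-CPT arm: Tdp1-/-;hTDP1 DT40 cells (400/well) plus compounds, incubated ≥48 hr at 37 °C. Readout CellTiter-Glo luminescence.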
Large screens that a line does not name were inactive. Rows were chosen to be rich in hits. Some 15% of all compounds tested hit in one or more screens of this group. Calls come from the whole dose curve; as a rule, active = well fitted curve in the direction sought with a large enough effect; inconclusive = small, poorly fitted or top-dose-only effect, or another doubt; inactive = no such curve, though single readings can be large; an effect the other way counts as inactive or inconclusive.

CC(C)N(C(=O)c1ccccc1-c1ccccc1)C(C)C	DT40 TDP1 CPT inconclusive, DT40 TDP1 no CPT 18.4µM
CCNc1ccc(S(=O)(=O)N(C)C)cc1NCC(=O)Nc1ccc(F)c(Cl)c1	DT40 TDP1 CPT 12µM, RORgamma inh inconclusive, ELG1 DNA repair inconclusive, VP16 counter inconclusive, DT40 TDP1 no CPT 21µM
COCc1ccc(CNC(=O)CC(C)C)cc1	none (no result: DT40 TDP1 CPT, RORgamma inh, ELG1 DNA repair, VP16 counter, DT40 TDP1 no CPT)
CCC1(C)CC(=O)c2c(ccc3oc(C(=O)NCc4ccccc4)c(C)c23)O1 (configuration not stated)	DT40 TDP1 CPT 29.1µM, DT40 TDP1 no CPT 16.4µM (no result: RORgamma inh, ELG1 DNA repair, VP16 counter)
Cc1cc(C)nc(SCc2ccc(C(=O)N/N=C/c3cccc(O)c3O)cc2)n1	DT40 TDP1 CPT 5.2µM, RORgamma inh 1.4µM, VP16 counter 1.6µM, DT40 TDP1 no CPT 5.8µM
COc1cccc(CNC(=O)c2cc(C)cc(C)c2)c1	none (no result: DT40 TDP1 CPT, RORgamma inh, ELG1 DNA repair, VP16 counter, DT40 TDP1 no CPT)
CCN(C(=O)c1nn(-c2ccc(C)cc2)c(=O)c2c1c1ccccc1n2C)c1ccc(F)cc1	DT40 TDP1 CPT inconclusive, DT40 TDP1 no CPT 13µM (no result: RORgamma inh, ELG1 DNA repair, VP16 counter)
O=C(C[n+]1cc(-c2ccccc2)n2c1CCC2)c1cccs1	ELG1 DNA repair inconclusive
CN(C)c1nc(C=C(C#N)C#N)c(Cl)n1-c1ccc(F)cc1	ALOX12 inh inconclusive, DT40 TDP1 CPT 4.11µM, RORgamma inh 14.1µM, ELG1 DNA repair inconclusive, DT40 TDP1 no CPT 5.17µM
COCCN1C=C2C(=O)C(C)(OC(=O)CCc3ccccc3)C(=O)C=C2C=C1c1ccc(C#N)cc1 (configuration not stated)	DT40 TDP1 CPT inconclusive
CCOc1cc(NC(=S)NCC2CCCO2)c(OCC)cc1NC(=O)CC (configuration not stated)	none
Clc1cccc(OCCCn2ccnc2)c1	ALOX12 inh inconclusive
CC(=O)N(C)c1ccc(NC(=S)Nc2ccccc2)cc1	ELG1 DNA repair inconclusive
O=C1NC[C@H](CCCCN2C[C@H](Cc3ccccc3)N(Cc3ccccc3)C(=O)C2=O)N(CCC2CCCCC2)C1=O	ALOX12 inh inconclusive, DT40 TDP1 no CPT 18µM (no result: RORgamma inh, ELG1 DNA repair, VP16 counter)
O=C(Nc1cc(S(=O)(=O)Nc2ccc(Cl)cc2)ccc1O)c1ccc(S(=O)(=O)N2CCCCCC2)cc1	DT40 TDP1 CPT inconclusive, RORgamma inh inconclusive, ELG1 DNA repair inconclusive, VP16 counter inconclusive, DT40 TDP1 no CPT 21µM
c1ccc2c(-c3ccc(OCCN4CCCCC4)cc3)c(-c3ccsc3)sc2c1	DT40 TDP1 CPT 16µM, DT40 TDP1 no CPT 16µM (no result: RORgamma inh, VP16 counter)
CCOc1ccc(/C=N/OCC(=O)NCc2ccco2)cc1	DT40 TDP1 CPT inconclusive, DT40 TDP1 no CPT 23µM
O=C(/C=C/c1ccccn1)c1cc(Br)ccc1O	ALOX12 inh inconclusive, DT40 TDP1 CPT 23µM, DT40 TDP1 no CPT 23µM
CCN(CC)C(=O)COc1ccc2oc(C)c(C(=O)OC(C)C)c2c1	DT40 TDP1 CPT inconclusive, ELG1 DNA repair inconclusive, DT40 TDP1 no CPT 16µM
Cc1ccccc1C(=O)NCc1ccco1	none (no result: DT40 TDP1 CPT, RORgamma inh, ELG1 DNA repair, VP16 counter, DT40 TDP1 no CPT)
O=S(=O)(NCCc1csc2nc(-c3ccc(Cl)cc3)nn12)c1ccc2c(c1)OCCO2	DT40 TDP1 CPT 14.6µM, DT40 TDP1 no CPT 9.2µM (no result: RORgamma inh, ELG1 DNA repair, VP16 counter)
O=C(Nc1ccc(Cl)c(S(=O)(=O)N2CCOCC2)c1)C1=NN(c2ccccc2)C(=O)CC1	ELG1 DNA repair 29µM, DT40 TDP1 no CPT inconclusive (no result: RORgamma inh, VP16 counter)
COc1cc(C(=O)NCCOc2cc(C)cc(C)c2)c(Br)c(OC)c1OC	DT40 TDP1 CPT 16µM, DT40 TDP1 no CPT inconclusive
N#CC(C(=O)/C=C/c1ccccc1)c1ccc(C(F)(F)F)cn1 (configuration not stated)	none (no result: DT40 TDP1 CPT, RORgamma inh, ELG1 DNA repair, VP16 counter, DT40 TDP1 no CPT)

Assay outcomes: PubChem BioAssay, National Center for Advancing Translational Sciences (NCATS)
